The target in assay [1] is Single-stranded DNA-binding protein (Escherichia coli (strain K12)) (UniProt P0AGE0). The assay can be described thus: E. coli SSB displacement from DNA, counter-screen for HCV NS3 helicase inhibitor project, biochemical, fluorescence polarization, NIH Clinical Collection (AID 743271; in the data active means inhibition above about 28%). The following applies: active compounds read high, concentration not given here.
The nature of assay [2]: fluorescence interference in NS3h assay format, artefact control for HCV NS3 helicase inhibitor project, biochemical, NIH Clinical Collection (AID 743272; call rule not given here;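 further: HCV NS3 helicase with a Cy5 labelled single stranded DNA probe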). The following applies: fluorescence interference counterscreen, active compounds read low. (The purpose of a counterscreen is to sort out artefacts and off-target activity.)
In assay [3] the test system is F380Y. The assay can be described thus: modulators of BK channel variants, profiling panel, selectivity assay, cell-based, U2OS BacMam, thallium flux, beta subunits (AID 1259406).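 Further: initial slope of Thallos dye fluorescence rise after thallium is added; log ratio against the mean of 0.3% DMSO vehicle wells on the same plate.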 As to conditions: at 30 µM.
Assay [4] relates to F380Y/beta1. The description is as above. The following applies: at 30 µM.
In assay [5] the test system is F380Y/beta2Delta. The assay is described as above. As to conditions: at 30 µM.
Assay [6] concerns F380Y/beta4. The description is as above. The following applies: at 30 µM.
For assay [7], the target named is Calcium-activated potassium channel subunit alpha-1 (Homo sapiens) + Leucine-rich repeat-containing protein 26 (Homo sapiens) (UniProt Q12791+Q2I0M4). The assay is described as above. The following applies: F380Y/Slo1WT/gamma1, at 30 µM.
Assay [8] concerns R275C. The description is as above. As to conditions: at 30 µM.
Assay [9] relates to R275C/beta1. The description is as above. The following applies: at 30 µM.
The subject of assay [10] is R275C/beta2Delta. The description is as above. The following applies: at 30 µM.
Assay [11] concerns R275C/beta4. The assay is described as above. As to conditions: at 30 µM.
Assay [12] relates to R275C/Slo1WT/beta2. The description is as above. The following applies: at 30 µM.
Assay [13] is described as follows: circadian clock period modulators, cell-based, LOPAC library, luminescence reporter (AID 2774; call rule not given here;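 further: values are relative to mean of DMSO wells on each plate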). As to conditions: circadian reporter cells, at 7 µM, actives lie on both sides.
Assay [14] relates to Hepatitis C virus NS3 helicase. Nature of the assay: HCV NS3 helicase inhibitors, primary screen, biochemical, fluorescence polarization, LOPAC1280 library (AID 687035; in the data active means inhibition above about 37%). The following applies: Purified HCV NS3 helicase, Cy5-dT15 ssDNA binding fluorescence polarization; active compounds read high; concentration not given here. (In general: In fluorescence polarisation assays a small probe gives low polarisation when free and higher when bound to something large.)

A short description of assay [15]: Cy5 fluorescence quenching or enhancement artefacts, artefact control for HCV NS3 helicase inhibitor project, biochemical, LOPAC1280 (AID 687037; call rule not given here). The following applies: Cy5-DNA-NS3h complex fluorescence interference counterscreen.
The nature of assay [16]: phospholipid biosynthesis inhibitors in animal cells, primary screen, cell-based, LOPAC library, screen 4 (AID 1347384; call rule not given here). As to conditions: phospholipid biosynthesis inhibition screen, at 10 µM.
A short description of assay [17]: modulation of C. elegans fzo-1 (AID 1259413; call rule not given here;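 further: fzo-1 mutant C. elegans worms in liquid wells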). The following applies: C. elegans fzo-1 modulator screen, mean read-out; active compounds read high.
The nature of assay [18]: growth inhibition of DIPG glioma cells, dose response, cell-based, JHH-DIPG-1, MIPE4.0, CellTiter-Glo, qHTS (AID 1347062; cut-off not given, nearly all actives have AC50 up to about 27 µM). As to conditions: JHH-DIPG-1 viability, CellTiter-Glo ATP luminescence. In general terms: ATP-based viability assays read luminescence as a measure of living cells.
A short description of assay [19]: growth inhibition of DIPG glioma cells, dose response, cell-based, SU-DIPG-IV, MIPE4.0, CellTiter-Glo, qHTS (AID 1347063; cut-off not given, nearly all actives have AC50 up to about 30 µM;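 further: compound exposure lasted 48 hours before the viability readout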). As to conditions: SU-DIPG-IV viability, CellTiter-Glo ATP luminescence.
A short description of assay [20]: growth inhibition of DIPG glioma cells, dose response, cell-based, SU-DIPG-XIII, MIPE4.0, CellTiter-Glo, qHTS (AID 1347061; cut-off not given, nearly all actives have AC50 up to about 37 µM;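 further: cells exposed to compound for 48 hours before readout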). As to conditions: SU-DIPG-XIII viability, CellTiter-Glo ATP luminescence.

Unmarked numbers belong to inactive results. Records with an inconclusive call do not appear. Calls of active or inactive are those of the source.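 How the source made its calls, unless noted: active means thallium flux through the channel raised or lowered by more than 3 SD from vehicle-only wells, actives on both sides; inactive means the rest.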

Sequence of Calcium-activated potassium channel subunit alpha-1 (Homo sapiens) + Leucine-rich repeat-containing protein 26 (Homo sapiens) (Q2I0M4 whole entry, looked up, one chain of several): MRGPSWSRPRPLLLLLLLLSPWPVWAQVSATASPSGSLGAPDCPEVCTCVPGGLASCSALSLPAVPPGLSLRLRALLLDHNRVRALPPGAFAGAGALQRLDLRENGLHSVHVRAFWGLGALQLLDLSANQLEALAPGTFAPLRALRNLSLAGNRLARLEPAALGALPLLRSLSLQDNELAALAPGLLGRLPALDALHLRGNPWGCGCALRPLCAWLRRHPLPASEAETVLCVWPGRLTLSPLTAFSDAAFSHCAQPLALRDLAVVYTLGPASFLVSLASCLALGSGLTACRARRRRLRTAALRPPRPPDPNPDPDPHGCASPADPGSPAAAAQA

One may read the inhibition as the relative decrease from the control value, in per cent. Turning to `C#C[C@]1(O)CC[C@H]2[C@@H]3CCC4=CC(=O)CC[C@@H]4[C@H]3CC[C@@]21C`, the inhibition in assay [1] is 3.34%. Further, the fluorescence ratio in [2] is 0.96. Besides, the log fold change Tl+ flux is 0.0234 in assay [3]; 0.0886 in assay [4]; 0.0279 in assay [5]; 0.0669 in assay [6]; 0.0181 in assay [7]; 0.0301 in [8]. For the same molecule, the log fold change Tl+ flux was 0.0324 in assay [9], 0.062 in [10], -0.0715 in [11] and -0.0385 in [12].
`C[C@]12CC[C@@H]3c4ccc(O)cc4CC[C@H]3[C@@H]1CC[C@@H]2O`: the period change in [13] is 0.19 h. Further, the inhibition was -3% in assay [14] and -0.87% in assay [1]. Also, the fluorescence ratio (interference) in assay [15] was 1. Besides, in [2], the fluorescence ratio is 0.97. Also, in [16], the call was inactive. In addition, the log fold change Tl+ flux in [3] was 0.0249; in assay [5], -0.0581; in assay [7], 0.072; in assay [8], 0.021; in [9], 0.0222; in assay [10] it was -0.0294.
Regarding `CCCCC(=O)O[C@H]1CC[C@H]2[C@@H]3CCc4cc(O)ccc4[C@H]3CC[C@]12C`, in [1], the inhibition was 4.1%. Moreover, the fluorescence ratio in [2] is 0.91. Also, the log fold change Tl+ flux in [3] was 0.0324; in [4], -0.0484; in [5], 0.0462; in assay [6] it was 0.00293; in [7], 0.00253; in [8], 0.0329. Moreover, the log fold change Tl+ flux was 0.0221 in [9], -0.00327 in assay [10], -0.0402 in assay [11] and 0.00597 in [12].
Consider `OC[C@H]1O[C@@H](Oc2cc(O)cc(/C=C/c3ccc(O)cc3)c2)[C@H](O)[C@@H](O)[C@@H]1O`, for which the inhibition in [1] is 10.7%. In assay [2], the fluorescence ratio was 0.98. Further, the mean signal in assay [17] was 254. Moreover, the result in assay [18] was inactive. Also, the log fold change Tl+ flux is 0.0295 in assay [3]; -0.0141 in assay [4]; -0.0576 in assay [5]; -0.0711 in [6]; -0.0684 in assay [7]; -0.101 in assay [8]. The log fold change Tl+ flux in assay [9] is -0.0629; in assay [10], -0.0169; in [11] it was 0.00405; in [12] it was 0.104 (active).
As for `CC(C)[N+]1(C)C2CCC1CC(OC(=O)C(CO)c1ccccc1)C2` (stereo unspecified), the inhibition in [1] is -3.53%. For the same molecule, in assay [2], the fluorescence ratio was 1.02. For the same molecule, the mean signal in assay [17] is 254. For the same molecule, the molecule was classed as inactive in [19]. The log fold change Tl+ flux in assay [3] is 0.00902; in assay [4], 0.0263; in [5] it was -0.00601; in assay [6], 0.0435; in assay [7], 0.0518; in assay [8], 0.0409. Also, the log fold change Tl+ flux in assay [9] is -0.0331; in assay [10], 0.000928; in assay [11], 0.0153; in assay [12], -0.0119.
As to `CN=C(N)NCCC[C@H](N)C(=O)O`, the period change in assay [13] was -0.035 h. The inhibition is 0% in assay [14] and -2.41% in [1]. Besides, in [15], the fluorescence ratio (interference) was 1. The fluorescence ratio in [2] is 0.93. Further, the mean signal in assay [17] was 269. The call in assay [16] was inactive.
Consider `CCCC1O[C@@H]2C[C@H]3[C@@H]4CCC5=CC(=O)C=C[C@]5(C)[C@H]4[C@@H](O)C[C@]3(C)[C@]2(C(=O)CO)O1` (stereo partly specified), for which the period change in assay [13] was -0.26 h. The results for the inhibition in assay [14] and in assay [1] were -5% and 1.05%, respectively. In addition, the fluorescence ratio (interference) in [15] was 0.9. Besides, the fluorescence ratio in assay [2] was 0.99. Besides, the molecule was called inactive in assay [16]. For the same molecule, the log fold change Tl+ flux in assay [3] was 0.198 (active); in assay [4] it was 0.126 (active); in assay [5], 0.159 (active); in [6], 0.0417; in assay [7], 0.0553; in assay [8], 0.0776. Moreover, the log fold change Tl+ flux in assay [9] was 0.133 (active); in assay [10], 0.115 (active); in assay [11], 0.1; in assay [12], -0.0145.
As for `Nc1ccn([C@@H]2O[C@H](CO)[C@@H](O)C2O)c(=O)n1` (stereo partly specified), the inhibition in [1] is -0.87%. Further, in assay [2], the fluorescence ratio is 0.87. The mean signal in assay [17] is 259. In addition, the call in [20], in assay [18] and in [16] was inactive. Moreover, the log fold change Tl+ flux in assay [3] is -0.0332; in assay [5], 0.0269; in [7] it was 0.0371; in assay [8] it was 0.00256; in assay [9] it was -0.0266; in assay [10], -0.0193.
As to `CC[C@H](C)C(=O)O[C@H]1CCC=C2C=C[C@H](C)[C@H](CC[C@@H]3C[C@@H](O)CC(=O)O3)[C@H]21`, in assay [13], the period change is 0.035 h. Also, the inhibition in [14] is -1%; in assay [1], 1.97%. For the same molecule, the fluorescence ratio (interference) in assay [15] was 0.9. The fluorescence ratio in assay [2] is 0.89. Moreover, the mean signal in assay [17] was 242. Besides, the result in assay [16] was inactive.
For the molecule `CC(=O)N=c1sc(S(N)(=O)=O)nn1C`, in [1], the inhibition is -3.53%. In addition, in assay [2], the fluorescence ratio was 1.03. Besides, the mean signal in assay [17] is 273. The log fold change Tl+ flux in assay [3] was 0.00591; in assay [4] it was -0.0785; in assay [5], 0.00714; in [6] it was 0.0268; in assay [7], -0.0355; in [8], 0.00598. Further, the log fold change Tl+ flux was -0.028 in assay [9], -0.0276 in [10], -0.0118 in [11] and -0.0121 in assay [12].
Take `CNCCC=C1c2ccccc2CCc2ccccc21`: in [13], the period change was 0.025 h. Moreover, the inhibition in assay [14] was -5%; in assay [1], -4.29%. Besides, the fluorescence ratio (interference) in assay [15] was 1. In assay [2], the fluorescence ratio was 0.99. Also, the mean signal in assay [17] was 233. Also, the call in assay [16] was inactive. The log fold change Tl+ flux in assay [3] is 0.169 (active); in assay [4], 0.0784; in [5], 0.217 (active); in assay [6] it was 0.255 (active); in assay [7], 0.00764; in assay [8], 0.0226. The log fold change Tl+ flux in [9] is 0.165 (active); in [10], 0.126 (active); in assay [11] it was 0.121; in assay [12], -0.0571.
